MIN6 prolif = MIN6 beta-cell proliferation induction | MIN6 cells proliferation, ATPlite luminescence, 48 h; cells starved in 0.2% serum; 100% = growth in 10% serum | proliferation, % at 10 µM | hit rate 0.29% among 330,000;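 active = compounds whose signal lies at least 3.5 SD above the mean of all wells on their plate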;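 note: 0% = DMSO-treated cells in low-serum medium and 100% = 10% serum control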
H9c2 protect = modulators protecting cardiomyocytes from myocardial damage. H9c2 cardiomyocytes, H2O2 injury protection, ATPLite, 2 h. protection from H2O2 cell death, % at 20 µM. hit rate 0.63% among 360,000. AID 588492;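 active = compounds giving at least 50% protection of heart cells from peroxide-induced death in the single-dose screen, raw or plate-pattern-corrected value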;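 note: 0% = DMSO wells with peroxide and 100% = DMSO wells without peroxide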
hiPSC survival = enhancers of human iPSC single-cell survival; hiPSC single-cell survival, ATPlite luminescence; 100% = ROCK inhibitor wells, 0% = DMSO; hit rate 0.044% among 360,000; survival enhancement, % at 20 µM; in the data active = survival enhancement above about 18%;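 note: cells exposed to compounds for 16 hours before the ATP read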
ABCB6 inh 2 = human ABCB6 transporter inhibition. fluorescence ratio to DMSO, % at 10 µM. K562-ABCB6 porphyrin accumulation, flow cytometry, 1 h; stronger effect = lower value. hit rate 0.19% among 360,000. AID 602162;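 active = fluorescence ratio to DMSO below 75%, the collection mean minus 3 SD; inconclusive = too few cells collected in the well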;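 note: signal is porphyrin accumulated inside mitochondria; 100% equals median channel fluorescence of DMSO control wells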
Target sequence (Q9NP58 whole entry, looked up): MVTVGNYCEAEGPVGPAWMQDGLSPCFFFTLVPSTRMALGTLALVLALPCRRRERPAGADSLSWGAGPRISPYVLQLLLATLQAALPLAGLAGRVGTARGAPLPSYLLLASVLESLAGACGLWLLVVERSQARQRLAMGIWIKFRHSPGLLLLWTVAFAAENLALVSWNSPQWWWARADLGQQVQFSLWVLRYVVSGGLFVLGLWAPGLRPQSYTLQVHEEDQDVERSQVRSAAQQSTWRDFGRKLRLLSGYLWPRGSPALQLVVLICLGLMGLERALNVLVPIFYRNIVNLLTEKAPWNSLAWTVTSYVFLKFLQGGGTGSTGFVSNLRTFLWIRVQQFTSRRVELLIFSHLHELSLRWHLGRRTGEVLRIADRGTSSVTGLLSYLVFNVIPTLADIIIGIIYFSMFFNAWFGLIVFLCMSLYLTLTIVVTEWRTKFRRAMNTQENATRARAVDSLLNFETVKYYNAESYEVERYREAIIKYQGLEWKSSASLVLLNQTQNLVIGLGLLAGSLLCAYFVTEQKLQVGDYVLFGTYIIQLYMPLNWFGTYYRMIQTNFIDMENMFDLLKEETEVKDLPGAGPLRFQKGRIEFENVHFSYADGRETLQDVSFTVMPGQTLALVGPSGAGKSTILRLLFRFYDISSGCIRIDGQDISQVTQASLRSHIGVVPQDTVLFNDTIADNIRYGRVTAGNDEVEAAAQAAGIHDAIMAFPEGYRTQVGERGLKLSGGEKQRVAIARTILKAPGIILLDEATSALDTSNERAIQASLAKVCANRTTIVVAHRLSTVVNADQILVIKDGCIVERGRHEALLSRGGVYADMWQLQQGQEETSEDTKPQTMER
Myeloid diff MLP = promotes myeloid progenitor differentiation; ER-HoxA9 myeloid progenitors, lysozyme-GFP differentiation, flow cytometry; calls only at 10 µM; hit rate 1% among 360,000;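 active = normalized GFP-positive differentiation at or above the plate's own cutoff, the solvent-only control mean plus 3 SD; inconclusive = no clear call, values can overlap the other calls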;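 note: cells exposed to compound for four days before flow analysis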
Myeloid diff = promotes myeloid progenitor differentiation; shares compounds with Myeloid diff MLP; ER-HoxA9 myeloid progenitors, GFP/Mac1 double-positive flow; calls only; hit rate 2% among 2,300; AID 651706;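 active = share of green or green-and-red cells above 9 and 9% in run 1 or 4 and 3% in run 2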
GFP autofluor = counter-screen for myeloid differentiation promoters: compound fluorescence; shares compounds with Myeloid diff MLP; ER-HoxA9 myeloid progenitors, no estrogen, GFP autofluorescence flow cytometry; vehicle wells 0%, positive control 100%; fluorescence response, % (concentration not given with the values); hit rate 7.4% among 2,300; AID 651707;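 active = over 5% cells positive for green fluorescent reporter, or over 2% positive for both it and APC stain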;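 note: range taken on the double positive population between DMSO and positive control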
* hit, by the source's call; i = inactive; ? = inconclusive; . = not tested or not shown; + = active, no number. Only some compounds are listed: those with a hit (about 2.2% of all), similar ones and a draw of the others.

SMILES	MIN6 prolif	H9c2 protect	hiPSC survival	ABCB6 inh 2	Myeloid diff MLP	Myeloid diff	GFP autofluor
O=C1CCCN1CCCN1C(=O)N[C@@H](Cc2ccccc2)C1=O	-1.6	2.8	-0.5	100.0	i	.	.
CN=Cc1nc(-c2ccccc2)oc1O	-2.0	-3.8	-0.7	88.0	i	.	.
C/C(=N/NC(=O)c1ccc(Br)s1)c1cccnc1	-2.6	4.7	0.2	101.0	i	.	.
N#Cc1cc(C#N)c(SCC(=O)N2CC(=O)Nc3ccccc32)nc1N	-0.6	8.0	-0.5	103.0	i	i	0.9
COc1cc2c(cc1OC)-c1cc3ccc4c(c3c[n+]1CC2)OCO4	-6.2	5.6	-0.1	290.0	+	+	0.7
COC(=O)c1ccc(NC(=O)Nc2ccccc2C)cc1	-3.5	-11.4	-2.6	98.0	i	i	0.6
CCN(CC)c1ccc(/C=C2\CCC(/C=C(\C#N)C(=O)Nc3ccccc3F)=C2N2CCOCC2)cc1	.	-14.7	-2.6	i	i	i	5.5*
CC(C)CN(C(=O)c1ccc([N+](=O)[O-])s1)c1c(N)n(Cc2ccccc2)c(=O)[nH]c1=O	-5.4	-1.2	-0.4	108.0	+	i	0.7
Brc1ccc(-c2noc(COc3ccc4c(c3)CCC4)n2)o1	-3.0	-33.7	7.5	93.0	i	.	.
COc1cc(-c2ncc3ccccn23)cc(OC)c1OC	-3.1	24.2	-0.9	102.0	+	i	0.0
C=CCNC(=S)N1N=C(c2ccco2)CC1c1ccco1 (configuration not stated)	.	17.1	1.1	98.0	i	i	0.0
Cc1ccc(N=Cc2ccc(N(C)C)cc2)cc1	3.4	-12.9	-2.0	98.0	i	.	.
CCC1(CC)NC(=O)N(CC(=O)OCC(=O)Nc2cc(C)ccc2C)C1=O	-1.9	-10.2	3.5	93.0	+	i	0.0
Fc1cccc(Cl)c1C1Nc2cccc3cccc(c23)N1	-4.8	-10.9	-0.8	112.0	i	.	.
CN(Cc1cccs1)C(=O)CCCc1c[nH]c2ccccc12	2.6	-10.8	-4.6	109.0	i	.	.
Cc1cc(C)nc(SCc2ccc(C(=O)N/N=C/c3ccccn3)cc2)n1	-1.7	69.0*	0.1	92.0	i	i	0.4
CC(=O)Nc1ccc(NC(=O)c2ccnn2C)cc1	-0.6	2.8	-0.4	98.0	i	.	.
O=C(N/N=C/c1ccc([N+](=O)[O-])o1)c1cc2c(ccc3ccccc32)o1	.	-28.7	-2.0	115.0	?	.	.
Cc1ccc(NC(=O)Cn2nnc(C(=O)NCc3cccs3)c2N)cc1F	-1.3	-6.3	-0.6	105.0	+	i	0.2
Cc1ccc(O)c(NC(=O)CCC2CCCCC2)c1	-3.9	-22.1	-3.0	102.0	i	i	0.4
COc1ccc(Cc2nnc(NC(=O)CSc3ccccc3)s2)cc1OC	0.0	0.0	0.8	100.0	i	.	.
COc1ccc(C)cc1NC(=O)CN1CCN(S(=O)(=O)c2ccc(C(C)C)cc2)CC1	-3.8	-21.6	4.9	96.0	i	.	.
NC(=O)c1c(NC(=O)CSc2nnc(Cc3ccccc3)n2Cc2ccco2)sc2c1CCC2	-1.6	-11.1	-2.9	99.0	i	.	.
CCCn1cc(S(=O)(=O)CC(=O)NC2CCCCC2)c2ccccc21	-3.1	-0.5	-1.8	100.0	.	i	0.0
O=C(CSc1nc2ccccc2c(=O)[nH]1)N1CCN(c2ccccc2)CC1	-5.0	42.0	-0.3	100.0	i	.	.
SMILES	MIN6 prolif	H9c2 protect	hiPSC survival	ABCB6 inh 2	Myeloid diff MLP	Myeloid diff	GFP autofluor
CCn1c(=NC(=O)CCS(=O)(=O)c2ccccc2)sc2cccc(OC)c21	-6.8	-21.1	-0.3	97.0	?	.	.
COCCn1nnnc1C(C(C)C)N(Cc1ccccc1)Cc1cc2cc(OC)ccc2[nH]c1=O (configuration not stated)	.	41.7	2.0	99.0	i	.	.
CCc1nc2ccc(C(=O)NCCc3ccc(OC)cc3)cc2nc1CC	1.1	4.5	-0.3	80.0	i	i	0.2
Cc1c(CCOC(=O)CC23CC4CC(CC(C4)C2)C3)sc[n+]1CC(=O)c1ccc(Br)cc1	-5.8	-16.3	-1.7	100.0	+	i	0.5
Oc1oc(-c2ccco2)nc1C=Nc1ccccc1	-2.9	-1.1	-1.4	99.0	i	i	1.3
CN(CC(=O)Nc1cc([N+](=O)[O-])ccc1Cl)Cc1ccc(Br)cc1	0.0	0.8	-0.5	98.0	i	i	0.3
COC(=O)c1sccc1NC(=O)c1csc(C)c1	1.2	-1.1	-2.4	97.0	+	i	0.2
COc1cc(C2CC(=O)Nc3cc(C)c(C)cc32)cc(OC)c1OC (configuration not stated)	0.0	2.1	0.2	98.0	+	i	2.1
Cc1ccc(S(=O)(=O)N(C)C[C@H]2Oc3c(NC(=O)Nc4cccc5ccccc45)cccc3C(=O)N([C@@H](C)CO)C[C@@H]2C)cc1	-5.0	21.5	-0.8	96.0	i	i	0.0
CCCCCNC(=O)C(c1ccc(C#N)cc1)n1c(=O)c(-c2ccco2)nc2ccccc21 (configuration not stated)	.	.	.	.	i	i	0.9
COc1ccccc1N1CCN(C(c2ccc(N(C)C)cc2)c2nnnn2CCc2ccccc2)CC1 (configuration not stated)	-3.7	-3.0	5.4	98.0	+	i	8.2*
O=S(=O)(Nc1ccc2c3c(cccc13)CC2)c1ccc(F)cc1	-0.8	-7.3	-1.7	110.0	i	.	.
Clc1cccc(Cl)c1C1Nc2cccc3cccc(c23)N1	-3.8	-14.2	0.5	128.0	+	i	0.3
O=C(CSc1nnc(NC(=O)c2ccccc2)s1)NC1CCCC1	-5.1	-17.5	-0.4	102.0	?	.	.
CCC(C)Nc1nc(OC(C(F)(F)F)C(F)(F)F)nc(OC(C(F)(F)F)C(F)(F)F)n1 (configuration not stated)	-5.3	-10.1	0.9	112.0	+	i	0.4
Cc1ccc(Cn2nnc3c(=O)[nH]c(C4CCCN(S(=O)(=O)c5ccc(F)cc5)C4)nc32)cc1 (configuration not stated)	-3.2	2.7	0.3	100.0	i	.	.
Cc1cnc(NC(=O)CSc2nnc(COc3ccccc3)o2)s1	-2.0	4.0	-0.9	96.0	i	.	.
C[C@H](CO)N1C[C@H](C)[C@@H](CN(C)C(=O)Nc2ccc(C(F)(F)F)cc2)Oc2ccc(NC(=O)Nc3ccc(C(F)(F)F)cc3)cc2C1=O	-5.6	0.3	-2.0	94.0	i	.	.
Nc1ncnc2c1ncn2[C@@H]1O[C@H](CNS(=O)(=O)CCCCl)[C@@H](O)[C@H]1O	-3.4	2.6	-0.4	86.0	i	.	.

From PubChem BioAssay
